# Reference: ChEMBL document CHEMBL3988442, “University of Dundee, Small-Polar-MMV Screening Library” (2021)
# “And” between values parts separate entries of the source, which are not always exact repeats. Identical values can stand only once. For some assays here: Measured potencies and affinities stand elsewhere.
# Key:
# [1] = target: Protein translocase subunit SecA (Escherichia coli (strain K12)) (UniProt P10408); assay: Assay to Identify E. coli SecA ATPase Inhibitors; format: functional; parameters: scale not given: direction of the effect not stated beside the values; conditions: 30 µM
# [2] = target: T1, Ubiquitin-activating enzyme e1, putative (Leishmania donovani (strain BPK282A1)) (UniProt E9BSI1); assay: Leishmania donovani Ubiquitin Activating Enzyme (LdE1); format: functional; parameters: scale not given: direction of the effect not stated beside the values; conditions: 30 µM
# T1 sequence (whole entry): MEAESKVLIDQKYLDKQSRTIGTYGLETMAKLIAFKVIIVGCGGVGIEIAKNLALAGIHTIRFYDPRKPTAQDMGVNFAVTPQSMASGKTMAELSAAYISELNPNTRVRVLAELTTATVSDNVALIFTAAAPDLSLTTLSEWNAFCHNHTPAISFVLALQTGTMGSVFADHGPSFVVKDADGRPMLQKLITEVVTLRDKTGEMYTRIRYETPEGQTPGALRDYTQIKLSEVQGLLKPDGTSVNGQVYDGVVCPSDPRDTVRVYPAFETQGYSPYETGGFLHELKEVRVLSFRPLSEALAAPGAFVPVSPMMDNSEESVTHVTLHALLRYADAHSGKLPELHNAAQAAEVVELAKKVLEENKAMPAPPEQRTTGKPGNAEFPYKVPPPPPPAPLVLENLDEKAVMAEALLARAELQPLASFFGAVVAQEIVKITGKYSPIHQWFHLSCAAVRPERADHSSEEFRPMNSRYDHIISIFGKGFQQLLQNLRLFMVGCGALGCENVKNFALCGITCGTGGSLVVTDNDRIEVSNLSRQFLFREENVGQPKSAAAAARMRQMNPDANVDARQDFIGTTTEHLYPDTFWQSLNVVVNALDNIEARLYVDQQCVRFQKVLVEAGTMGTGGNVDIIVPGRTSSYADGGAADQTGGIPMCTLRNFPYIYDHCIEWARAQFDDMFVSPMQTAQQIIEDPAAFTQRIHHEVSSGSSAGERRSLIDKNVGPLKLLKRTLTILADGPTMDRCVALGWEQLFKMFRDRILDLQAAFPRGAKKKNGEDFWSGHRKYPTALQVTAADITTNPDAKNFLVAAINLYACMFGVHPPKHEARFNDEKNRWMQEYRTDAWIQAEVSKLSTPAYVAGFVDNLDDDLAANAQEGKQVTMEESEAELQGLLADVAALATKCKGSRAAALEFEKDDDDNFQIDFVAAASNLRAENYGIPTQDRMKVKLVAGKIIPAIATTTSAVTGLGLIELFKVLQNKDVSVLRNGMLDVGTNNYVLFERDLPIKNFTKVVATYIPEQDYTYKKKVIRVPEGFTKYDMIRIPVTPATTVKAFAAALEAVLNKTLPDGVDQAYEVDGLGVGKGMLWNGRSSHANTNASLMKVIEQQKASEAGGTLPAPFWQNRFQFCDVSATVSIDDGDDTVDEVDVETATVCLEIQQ
# [3] = target: T2, Aspartate--tRNA(Asp/Asn) ligase (Mycobacterium tuberculosis (strain ATCC 25618 / H37Rv)) (UniProt P9WFW3); assay: Assay for Asp RNA synthetase-1 from Mycobacterium tuberculosis; format: functional; parameters: scale not given: direction of the effect not stated beside the values; conditions: 30 µM; further: in the data most compounds retested in dose-response had high values
# T2 sequence (whole entry): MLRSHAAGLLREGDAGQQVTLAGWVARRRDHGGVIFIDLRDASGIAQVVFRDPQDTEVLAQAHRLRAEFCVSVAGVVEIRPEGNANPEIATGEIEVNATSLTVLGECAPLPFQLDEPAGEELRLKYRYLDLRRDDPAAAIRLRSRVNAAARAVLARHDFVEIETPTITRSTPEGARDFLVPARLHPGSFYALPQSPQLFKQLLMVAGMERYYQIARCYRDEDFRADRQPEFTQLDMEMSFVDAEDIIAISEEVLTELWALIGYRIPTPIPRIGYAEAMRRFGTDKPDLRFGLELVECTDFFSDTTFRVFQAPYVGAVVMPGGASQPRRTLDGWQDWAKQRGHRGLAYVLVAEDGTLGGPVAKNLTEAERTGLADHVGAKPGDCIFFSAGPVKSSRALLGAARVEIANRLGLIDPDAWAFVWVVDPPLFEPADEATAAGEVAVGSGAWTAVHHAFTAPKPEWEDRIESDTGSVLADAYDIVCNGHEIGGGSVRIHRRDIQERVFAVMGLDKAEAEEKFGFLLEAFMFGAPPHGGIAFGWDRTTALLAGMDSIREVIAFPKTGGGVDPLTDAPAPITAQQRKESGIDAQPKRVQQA
# [4] = target: AMP-activated protein kinase, AMPK (Homo sapiens) (UniProt P54646+O43741+P54619+Q9UGJ0+Q9Y478+Q13131+Q9UGI9); assay: AMP-dependent Kinase enzyme assay. An in vitro enzyme assay that detects ADP turnover that is directly proportional to AMPK activity. This uses naive AMPK that is activated during the assay with MK-8722; format: functional; parameters: scale not given: direction of the effect not stated beside the values; conditions: 30 µM
# [5] = target: Sialic acid-binding Ig-like lectin 9 (Homo sapiens) (UniProt Q9Y336); assay: Hs-Siglec9 ALPHAscreen SOP 20170721; parameters: scale not given: direction of the effect not stated beside the values; conditions: 10 µM
# Trypanosoma cruzi = assay: Trypanosoma cruzi phosphomannomutase and mannose-1-phosphate guanylyltransferase assay; format: functional; parameters: scale not given: direction of the effect not stated beside the values; conditions: 10 µM
# [6] = target: T3, Arginase-2, mitochondrial (Homo sapiens) (UniProt P78540); assay: in vitro enzyme assay to detect the production of urea directly proportional to the activity of Arginase II; format: functional; parameters: scale not given: in the data most compounds retested in dose-response had high values; conditions: 33.3 µM
# T3 sequence (whole entry): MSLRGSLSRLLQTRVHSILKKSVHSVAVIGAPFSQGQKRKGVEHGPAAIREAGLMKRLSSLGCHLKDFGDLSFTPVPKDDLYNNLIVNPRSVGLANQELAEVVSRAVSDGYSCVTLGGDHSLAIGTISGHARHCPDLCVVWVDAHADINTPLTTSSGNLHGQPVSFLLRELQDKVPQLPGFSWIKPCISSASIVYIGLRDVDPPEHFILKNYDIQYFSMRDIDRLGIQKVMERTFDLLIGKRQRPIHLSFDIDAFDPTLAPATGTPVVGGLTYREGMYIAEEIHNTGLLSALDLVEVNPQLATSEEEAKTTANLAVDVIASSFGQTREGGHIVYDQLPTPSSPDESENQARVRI
# [7] = target: T4, Proteasome subunit beta (Trypanosoma cruzi) (UniProt O96673); assay: Trypanosoma cruzi proteasome chymotrypsin-like activity (TcProtChymo) assay.; format: functional; parameters: scale not given: in the data most compounds retested in dose-response had high values; conditions: 9.37 µM
# T4 sequence (whole entry): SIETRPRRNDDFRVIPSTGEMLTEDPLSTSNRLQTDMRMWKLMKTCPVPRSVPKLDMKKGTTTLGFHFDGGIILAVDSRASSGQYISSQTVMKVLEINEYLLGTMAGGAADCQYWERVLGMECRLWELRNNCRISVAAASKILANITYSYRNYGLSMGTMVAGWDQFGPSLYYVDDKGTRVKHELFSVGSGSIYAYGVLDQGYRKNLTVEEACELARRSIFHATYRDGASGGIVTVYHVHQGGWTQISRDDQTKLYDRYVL
# Homo sapiens = species on record: Homo sapiens; assay: To identify inhibition of the IFN signalling (Jak-Stat) pathway via expression of an eGFP reporter gene under the control of an IFN-stimulated response element (ISRE) containing MxA promoter.; format: functional; parameters: scale not given: direction of the effect not stated beside the values; conditions: 30 µM
# [8] = target: Shiga toxin 2 (Escherichia coli O157:H7) (UniProt P09385+P09386); assay: E. coli 0.157:H7 Shiga Toxin SOP - stx2 screening assay; format: functional; parameters: scale not given: direction of the effect not stated beside the values; conditions: 30 µM
# [9] = target: T5, Tyrosyl-tRNA synthetase, putative (Trypanosoma cruzi (strain CL Brener)) (UniProt Q4DSP6); assay: Trypanosoma cruzi tyrosyl tRNA synthetase (TcYRS) _High Tyrosine SOP; format: functional; parameters: scale not given: in the data most compounds retested in dose-response had high values; conditions: 30 µM
# T5 sequence (whole entry): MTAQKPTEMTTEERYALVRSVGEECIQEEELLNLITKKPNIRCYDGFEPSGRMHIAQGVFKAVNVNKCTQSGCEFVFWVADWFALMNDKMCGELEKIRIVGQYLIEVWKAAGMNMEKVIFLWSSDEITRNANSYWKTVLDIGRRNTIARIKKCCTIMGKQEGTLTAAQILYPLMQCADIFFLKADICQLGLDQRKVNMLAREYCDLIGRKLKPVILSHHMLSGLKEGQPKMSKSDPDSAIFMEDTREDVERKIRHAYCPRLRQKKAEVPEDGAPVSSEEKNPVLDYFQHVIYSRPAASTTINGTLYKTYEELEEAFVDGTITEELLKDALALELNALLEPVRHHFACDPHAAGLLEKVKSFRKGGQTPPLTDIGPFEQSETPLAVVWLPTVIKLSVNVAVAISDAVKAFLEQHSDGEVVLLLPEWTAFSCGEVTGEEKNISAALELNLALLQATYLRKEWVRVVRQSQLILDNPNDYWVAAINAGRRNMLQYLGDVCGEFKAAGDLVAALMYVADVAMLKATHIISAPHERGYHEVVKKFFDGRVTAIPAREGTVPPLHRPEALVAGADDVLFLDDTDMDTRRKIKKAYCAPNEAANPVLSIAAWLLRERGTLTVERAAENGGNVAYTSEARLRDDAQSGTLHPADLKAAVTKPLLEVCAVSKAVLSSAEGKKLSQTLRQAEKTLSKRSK
# [10] = target: T5, Tyrosyl-tRNA synthetase, putative (Trypanosoma cruzi (strain CL Brener)); assay: Trypanosoma cruzi tyrosyl tRNA synthetase (TcYRS) SOP; format: functional; parameters: scale not given: direction of the effect not stated beside the values; conditions: 30 µM
# [11] = target: Chromo domain-containing protein 1 (Saccharomyces cerevisiae (strain ATCC 204508 / S288c) (Baker's yeast)) (UniProt P32657); assay: ScCHD-1 Enzyme Inhibition Assay; format: functional; parameters: scale not given: in the data most compounds retested in dose-response had high values; conditions: 30 µM
# [12] = target: T6, Methionyl-tRNA synthetase, putative (Leishmania donovani (strain BPK282A1)) (UniProt E9BF75); assay: Leishmania donovani Methionine tRNA synthetase (LdMetRS):v7. Dose response assay; format: functional; parameters: conc 80 nM, time 150 minutes
# T6 sequence (whole entry): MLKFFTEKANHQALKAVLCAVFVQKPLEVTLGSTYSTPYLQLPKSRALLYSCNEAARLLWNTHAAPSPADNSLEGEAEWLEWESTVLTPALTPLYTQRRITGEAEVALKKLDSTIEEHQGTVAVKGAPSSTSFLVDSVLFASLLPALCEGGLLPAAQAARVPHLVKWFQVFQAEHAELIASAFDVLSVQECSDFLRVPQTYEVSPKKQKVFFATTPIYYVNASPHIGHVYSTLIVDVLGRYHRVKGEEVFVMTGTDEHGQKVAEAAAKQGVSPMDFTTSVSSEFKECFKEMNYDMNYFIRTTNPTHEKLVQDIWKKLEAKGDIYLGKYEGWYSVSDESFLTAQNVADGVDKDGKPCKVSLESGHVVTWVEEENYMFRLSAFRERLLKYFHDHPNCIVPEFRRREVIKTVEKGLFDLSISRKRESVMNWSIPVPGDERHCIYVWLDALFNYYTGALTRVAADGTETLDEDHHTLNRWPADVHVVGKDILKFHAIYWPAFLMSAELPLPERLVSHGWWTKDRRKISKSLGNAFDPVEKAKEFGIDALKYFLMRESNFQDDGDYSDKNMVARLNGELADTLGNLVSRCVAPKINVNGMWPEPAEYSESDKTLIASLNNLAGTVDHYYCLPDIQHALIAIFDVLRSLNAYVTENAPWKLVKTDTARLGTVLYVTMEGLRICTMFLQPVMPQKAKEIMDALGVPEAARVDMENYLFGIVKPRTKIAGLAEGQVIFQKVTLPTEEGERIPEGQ
# N/A = assay: Trypanosoma cruzi proteasome luciferase counter-screen; format: functional; parameters: scale not given: direction of the effect not stated beside the values; conditions: 9.37 µM
# Chain of Sialic acid-binding Ig-like lectin 9 (Homo sapiens) (Q9Y336 whole entry): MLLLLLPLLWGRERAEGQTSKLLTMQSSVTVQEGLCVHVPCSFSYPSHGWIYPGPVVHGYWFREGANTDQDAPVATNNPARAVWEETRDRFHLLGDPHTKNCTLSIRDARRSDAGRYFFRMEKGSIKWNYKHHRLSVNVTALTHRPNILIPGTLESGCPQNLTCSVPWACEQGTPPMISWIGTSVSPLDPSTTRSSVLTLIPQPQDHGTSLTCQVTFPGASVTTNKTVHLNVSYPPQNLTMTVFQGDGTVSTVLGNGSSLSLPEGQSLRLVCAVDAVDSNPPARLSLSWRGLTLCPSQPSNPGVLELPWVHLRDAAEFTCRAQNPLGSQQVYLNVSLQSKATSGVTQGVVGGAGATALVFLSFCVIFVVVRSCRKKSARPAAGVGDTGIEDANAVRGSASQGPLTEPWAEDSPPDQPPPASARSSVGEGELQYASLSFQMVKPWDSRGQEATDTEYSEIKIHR
# Chain of Protein translocase subunit SecA (Escherichia coli (strain K12)) (P10408 whole entry): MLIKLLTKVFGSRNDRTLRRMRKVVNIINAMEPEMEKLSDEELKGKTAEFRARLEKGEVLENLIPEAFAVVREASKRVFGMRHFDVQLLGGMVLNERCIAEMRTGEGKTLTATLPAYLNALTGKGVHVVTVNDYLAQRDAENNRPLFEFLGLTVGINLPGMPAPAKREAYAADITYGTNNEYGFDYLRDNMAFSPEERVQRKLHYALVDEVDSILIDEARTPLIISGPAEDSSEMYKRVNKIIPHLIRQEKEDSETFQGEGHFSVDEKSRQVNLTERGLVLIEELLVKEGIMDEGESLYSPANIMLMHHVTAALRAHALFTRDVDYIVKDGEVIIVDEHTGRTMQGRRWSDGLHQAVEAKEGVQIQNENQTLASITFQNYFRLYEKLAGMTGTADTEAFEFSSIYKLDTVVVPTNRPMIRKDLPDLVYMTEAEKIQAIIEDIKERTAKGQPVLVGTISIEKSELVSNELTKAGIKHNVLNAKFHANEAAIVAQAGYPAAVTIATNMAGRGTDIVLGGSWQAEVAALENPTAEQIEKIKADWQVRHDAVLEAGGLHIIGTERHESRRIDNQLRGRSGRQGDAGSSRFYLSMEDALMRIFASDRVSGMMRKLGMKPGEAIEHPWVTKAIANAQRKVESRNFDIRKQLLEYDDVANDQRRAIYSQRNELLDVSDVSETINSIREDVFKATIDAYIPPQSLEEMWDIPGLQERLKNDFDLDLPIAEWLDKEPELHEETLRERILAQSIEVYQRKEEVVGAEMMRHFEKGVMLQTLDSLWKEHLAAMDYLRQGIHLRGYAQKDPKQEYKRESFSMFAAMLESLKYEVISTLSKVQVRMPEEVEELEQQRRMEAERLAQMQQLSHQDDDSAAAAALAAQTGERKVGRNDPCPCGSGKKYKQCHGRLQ
# Chain of Chromo domain-containing protein 1 (Saccharomyces cerevisiae (strain ATCC 204508 / S288c) (Baker's yeast)) (P32657 whole entry, the tested form may be a part): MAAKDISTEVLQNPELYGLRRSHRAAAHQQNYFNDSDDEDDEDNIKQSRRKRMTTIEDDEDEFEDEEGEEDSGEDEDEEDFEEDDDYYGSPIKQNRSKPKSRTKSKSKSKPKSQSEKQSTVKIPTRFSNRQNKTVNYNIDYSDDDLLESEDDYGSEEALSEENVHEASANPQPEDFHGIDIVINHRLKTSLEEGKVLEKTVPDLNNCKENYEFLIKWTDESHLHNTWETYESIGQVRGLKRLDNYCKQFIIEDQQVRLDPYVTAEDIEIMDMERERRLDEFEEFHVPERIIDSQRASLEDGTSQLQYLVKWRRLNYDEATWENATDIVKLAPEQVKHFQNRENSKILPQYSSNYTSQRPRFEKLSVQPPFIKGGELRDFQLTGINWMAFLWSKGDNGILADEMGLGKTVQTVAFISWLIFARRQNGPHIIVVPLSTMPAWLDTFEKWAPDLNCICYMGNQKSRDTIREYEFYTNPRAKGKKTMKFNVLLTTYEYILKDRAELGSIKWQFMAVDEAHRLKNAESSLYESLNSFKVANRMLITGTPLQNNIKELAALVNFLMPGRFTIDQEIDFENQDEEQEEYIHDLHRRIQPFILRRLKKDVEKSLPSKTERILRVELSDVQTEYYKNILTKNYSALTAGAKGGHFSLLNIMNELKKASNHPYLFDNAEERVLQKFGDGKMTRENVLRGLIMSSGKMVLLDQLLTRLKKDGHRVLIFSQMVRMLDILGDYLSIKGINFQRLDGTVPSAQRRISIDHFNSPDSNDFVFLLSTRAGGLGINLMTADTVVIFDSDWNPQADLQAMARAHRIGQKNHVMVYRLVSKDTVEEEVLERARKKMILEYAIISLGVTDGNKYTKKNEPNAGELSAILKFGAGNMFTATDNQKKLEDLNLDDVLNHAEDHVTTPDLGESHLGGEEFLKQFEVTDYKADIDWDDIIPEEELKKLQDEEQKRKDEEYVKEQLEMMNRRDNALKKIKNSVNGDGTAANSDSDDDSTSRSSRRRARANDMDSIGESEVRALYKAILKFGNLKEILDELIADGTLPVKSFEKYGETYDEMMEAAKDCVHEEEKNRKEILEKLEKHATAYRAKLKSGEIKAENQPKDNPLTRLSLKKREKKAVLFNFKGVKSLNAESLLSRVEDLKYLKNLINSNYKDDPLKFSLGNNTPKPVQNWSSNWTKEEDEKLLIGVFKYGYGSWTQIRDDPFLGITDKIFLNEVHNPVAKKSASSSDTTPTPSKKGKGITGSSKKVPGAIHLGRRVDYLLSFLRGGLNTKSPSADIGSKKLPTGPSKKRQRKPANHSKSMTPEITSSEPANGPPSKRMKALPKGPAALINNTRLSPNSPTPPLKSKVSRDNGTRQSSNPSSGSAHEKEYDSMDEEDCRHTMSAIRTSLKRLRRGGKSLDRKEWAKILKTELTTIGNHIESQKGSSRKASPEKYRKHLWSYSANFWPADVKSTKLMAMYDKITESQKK
structure (smiles),measurement,setting,value
CN(C)C(=O)CN1C[C@@H]2CC[C@H](C1)N(C(=O)Cc1ccccc1Cl)C2,Percent Effect,[1],-7.08%
same,Percent Effect,[2],-8.22%
same,Percent Effect,[3],1.5%
same,Percent Effect,[4],3.48%
same,Percent Effect,[5],-0.0171%
same,Percent Effect,Trypanosoma cruzi,-5.16%
same,Percent Effect,[6],0.798%
same,Percent Effect,[7],9.16%
same,Percent Effect,Homo sapiens,-4.89%
same,Percent Effect,[8],-30.4%
same,Percent Effect,[9],0%
same,Percent Effect,[10],-23.5%
same,Percent Effect,[11],-1.84%
COc1ccc(Cl)cc1Cl,PXC50,[12]; MAX_EFFECT 11.87904968,< 3
same,PXC50,[12]; MAX_EFFECT 16.92015209,< 3
c1cc(CN2CCO[C@H]3[C@H](OCC4CCCC4)CC[C@@H]32)ccn1,Percent Effect,[1],-2.78%
same,Percent Effect,[2],5.41%
same,Percent Effect,[3],5.76%
same,Percent Effect,[4],0.694%
same,Percent Effect,[5],-1.13%
same,Percent Effect,Trypanosoma cruzi,-3.81%
same,Percent Effect,[6],1.59%
same,Percent Effect,[7],19%
same,Percent Effect,Homo sapiens,24.5%
same,Percent Effect,[8],1.34%
same,Percent Effect,[9],-2.16%
same,Percent Effect,[10],7.69%
same,Percent Effect,[11],2.01%
Cc1cc(C(F)(F)F)nc(N2CCN3CCCC3C2)n1 (centres undefined),PXC50,[12]; MAX_EFFECT 10.18276762,< 4
same,PXC50,[12]; MAX_EFFECT 10.96605744,< 4
CO[C@@H]1CN(Cc2scnc2C)[C@@H]2CCCO[C@@H]21,Percent Effect,[1],-5.71%
same,Percent Effect,[2],2.7%
same,Percent Effect,[3],-1.4%
same,Percent Effect,[4],-6.24%
same,Percent Effect,[5],4.17%
same,Percent Effect,Trypanosoma cruzi,2.25%
same,Percent Effect,[6],3.72%
same,Percent Effect,[7],82% and 78.2% and 80%
same,Percent Effect,N/A,19.6% and 16.4%
same,Percent Effect,Homo sapiens,-7.25%
same,Percent Effect,[8],8.62%
same,Percent Effect,[9],6.45%
same,Percent Effect,[10],8.64%
same,Percent Effect,[11],-1.19%
